# Source: PubChem BioAssay
# Values without a mark were called inactive. The source made the active and inactive calls.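 How the source made its calls, unless noted: active means mean inhibition above 46.68%, the untreated control wells mean plus 3 SD; inactive means the rest.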
# Experiments:
# [1] = molecular target: Nuclear receptor coactivator 1 (Homo sapiens) (UniProt Q15788); assay: NCOA1 GAL4-fusion reporter inhibition – cell-based, luminescence, quadruplicate, confirmation (AID 588820); settings: HEK293 GAL4-SRC1 luciferase reporter, at 3.6 µM, stronger effect = higher value;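 further: 0% = DMSO wells and 100% = gossypol 36 µM treated wells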
# [2] = repression of VP16-driven luciferase reporter – cell-based, luminescence, high throughput, counter-screen for SRC1 inhibitor project (AID 588824; in the data active means inhibition above about 25%); settings: cell-based VP16 transactivation luciferase luminescence; at 3.6 µM; stronger effect = higher value
# Chain of Nuclear receptor coactivator 1 (Homo sapiens) (Q15788 whole entry, looked up, the tested form may be a part): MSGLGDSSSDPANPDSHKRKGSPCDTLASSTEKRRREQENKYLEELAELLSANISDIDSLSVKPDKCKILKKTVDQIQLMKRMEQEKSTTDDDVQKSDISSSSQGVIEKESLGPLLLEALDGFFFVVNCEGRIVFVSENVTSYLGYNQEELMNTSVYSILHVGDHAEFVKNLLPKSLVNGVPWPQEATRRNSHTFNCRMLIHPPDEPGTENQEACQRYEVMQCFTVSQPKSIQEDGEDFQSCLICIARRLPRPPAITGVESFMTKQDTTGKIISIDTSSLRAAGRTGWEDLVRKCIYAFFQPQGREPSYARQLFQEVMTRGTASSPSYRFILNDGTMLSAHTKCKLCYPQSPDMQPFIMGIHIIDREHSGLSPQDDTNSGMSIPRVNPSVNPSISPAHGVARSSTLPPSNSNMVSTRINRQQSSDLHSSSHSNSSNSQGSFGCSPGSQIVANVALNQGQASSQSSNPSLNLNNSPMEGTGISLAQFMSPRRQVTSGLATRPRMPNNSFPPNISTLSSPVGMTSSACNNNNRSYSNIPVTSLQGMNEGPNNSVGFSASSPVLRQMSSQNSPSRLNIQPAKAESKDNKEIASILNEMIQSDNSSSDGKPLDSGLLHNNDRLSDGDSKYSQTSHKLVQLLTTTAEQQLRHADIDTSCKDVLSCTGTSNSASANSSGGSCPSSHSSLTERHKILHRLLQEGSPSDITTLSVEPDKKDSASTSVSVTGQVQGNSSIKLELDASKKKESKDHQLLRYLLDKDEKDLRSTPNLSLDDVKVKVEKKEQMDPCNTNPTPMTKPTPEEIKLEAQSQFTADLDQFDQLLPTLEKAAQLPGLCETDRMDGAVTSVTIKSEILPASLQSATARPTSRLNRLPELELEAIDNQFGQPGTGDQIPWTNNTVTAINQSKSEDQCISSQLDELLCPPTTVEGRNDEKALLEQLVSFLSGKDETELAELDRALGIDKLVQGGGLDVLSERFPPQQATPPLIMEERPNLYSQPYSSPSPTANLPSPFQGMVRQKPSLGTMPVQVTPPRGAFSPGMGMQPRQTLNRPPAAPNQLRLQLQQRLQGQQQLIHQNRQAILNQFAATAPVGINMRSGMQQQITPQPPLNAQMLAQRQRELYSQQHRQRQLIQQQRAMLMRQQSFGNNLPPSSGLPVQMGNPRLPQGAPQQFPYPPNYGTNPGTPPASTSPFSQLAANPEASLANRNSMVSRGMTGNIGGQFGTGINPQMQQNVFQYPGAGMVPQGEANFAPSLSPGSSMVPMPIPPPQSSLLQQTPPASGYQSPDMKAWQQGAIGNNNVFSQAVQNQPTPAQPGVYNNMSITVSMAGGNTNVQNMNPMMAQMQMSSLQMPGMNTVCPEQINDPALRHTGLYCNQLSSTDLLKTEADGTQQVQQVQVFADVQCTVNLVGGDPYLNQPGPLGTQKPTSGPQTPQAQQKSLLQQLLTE
Structure (SMILES),inhibition [1],inhibition [2]
COc1ccc(CN2CCN(C(=O)c3ccc(S(=O)(=O)N4CCCCCC4)cc3)CC2)cc1,-2.25%,25.6% (active)
CN(Cc1ccc(OC(F)F)cc1)C(=O)c1cccc(S(=O)(=O)N2CCN(Cc3ccccc3)CC2)c1,-14%,35% (active)
COc1ccc2sc3c(=O)[nH]c4ccccc4c3c2c1,55% (active),41.4% (active)
CCOC(=O)Cc1csc(SCC(=O)c2c(N)n(CC(C)C)c(=O)n(C)c2=O)n1,-7.3%,26.3% (active)
Cc1cc(-c2ccc(F)cc2)n2ncc(-c3ccccc3)c2n1,-87.3%,-34.6%
